According to PubChem BioAssay (EPA / NIEHS):
Where “and” joins values, the source holds several entries; their conditions need not be identical. Equal values may be shown once. More than one record can exist for a structure, and the calls need not agree. Calls of active or inactive are those of the source. Rule for the calls: active = hit-call score of the fitted dose curve at least 0.9, where 1 is the maximum; inactive = score below 0.9.

These molecules were tested on CD40, CD40 (gene 958) (assay: BSK_SAg_CD40: BioMAP Diversity Plus: SAg Assay for CD40 Biomarker Activity (AID 2283088)). Conditions: primary human HUVEC with PBMC; actives raise or lower the signal.
Experimental: BSK_SAg is a cell-based, multiplexed-readout assay that uses umbilical vein endothelium and peripheral blood mononuclear cells, a human vascular primary cell co-culture, with measurements taken at 24 hours after chemical dosing in a 96-well plate.BSK_SAg_CD40 is one of 10 assay component(s) measured or calculated from the BSK_SAg assay. It is designed to make measurements of enzyme-linked immunosorbent assay, a form of binding reporter, as detected with fluorescence intensity signals by Enzyme-linked immunosorbent assay technology.Data from the assay component BSK_SAg_CD40 was analyzed into 1 assay endpoint. This assay endpoint, BSK_SAg_CD40, was analyzed with bidirectional fitting relative to DMSO as the negative control and baseline of activity. Using a type of binding reporter, gain or loss-of-signal activity can be used to understand changes in the signaling as they relate to the gene CD40. Furthermore, this assay endpoint can be referred to as a primary readout, because this assay has produced multiple assay endpoints where this one serves a signaling function. To generalize the intended target to other relatable targets, this assay endpoint is annotated to the cytokine intended target family, where the subfamily is inflammatory factor.
The levels of cell surface (or secreted, indicated by the prefix "s") biomarker endpoints were measured by ELISA. Overt cytotoxicity to cells in confluent adherent cultures (all systems other than the BT system) was assessed by measuring total protein levels using sulforhodamine B (SRB) staining in parallel cultures at the time of biomarker measurements, indicated as SRB endpoints. For proliferation assays for adherent cell types, individual cell types are cultured at sub-confluence and relative cell numbers quantified by SRB staining at time points optimized for each system (48 h: 3C and CASM3C systems; 72 h: BT and HDF3CGF systems; 96 h: SAg system). SRB was performed by staining cells with 0.1% SRB after fixation with 10% TCA and reading wells at 560 nm.Viability and proliferation of PBMC (T cells) was quantified by Alamar Blue reduction for the SAg and BT systems. For PBMC viability (referred to as PBMC Cytotoxicity within the assay endpoint names), cells were plated (75,000/well in a 96-well plate) and then chemical samples added for 1 h before addition of activators, SEB and TSST-1 (20 ng/mL final concentration each). Cells were incubated for 90 h. Then, Alamar Blue (20 uL/well) (Invitrogen, Cat DAL1100) was added for 6 h, and the plates were read with a fluorescence microplate reader at 546/580 nm (excitation/emission). For PBMC proliferation, cells were plated and activated as above but incubated for only 16 h prior to addition of Alamar Blue. Plates were read after 6 h.

Q: With Nc1ccc(-c2ccc(N)c(Cl)c2)cc1Cl as the molecule, how does the outcome read?
A: inactive

Q: Which outcome does the source give for O=C(O)CCC(F)(C(F)(F)F)C(F)(F)F here?
A: inactive

Q: How did the outcome turn out when C[C@]12CCC(=O)C[C@@H]1CC[C@@H]1[C@@H]2CC[C@]2(C)[C@@H](O)CC[C@@H]12 was run?
A: inactive

Q: For CCOC(=O)/C=C(C)/C=C/C[C@@H](C)CCCC(C)C, which AC50 is on record?
A: 25.8 µM (active)

Q: For CN(C)N=O, which outcome is on record?
A: inactive

Q: CC1(C)Cc2cccc(O)c2O1 was tested. Which outcome did it give?
A: inactive

Q: How did the outcome turn out when OCc1ccco1 was run?
A: inactive

Q: With Oc1ccc(-c2ccccc2)cc1 as the molecule, how does the outcome read?
A: inactive

Q: With CCOP(=S)(OCC)Oc1ccc(S(C)=O)cc1 (stereo not given) as the molecule, how does the outcome read?
A: inactive

Q: For CCN1CCC2(CC1)COc1cc3c(cc12)N(C(=O)c1ccc(-c2ccc(-c4nnc(C)o4)cc2C)cc1)CC3, which AC50 is on record?
A: 18.7 µM (active)

Q: C=C(C)C(=O)[O][Sn]([CH2]CCC)([CH2]CCC)[CH2]CCC was tested. Which AC50 did it give?
A: 0.148 µM (active)

Q: Which outcome does the source give for O=[N+]([O-])c1ccc2c3c(cccc13)CC2 here?
A: inactive

Q: CC(=O)OC(c1ccccc1)C(Cl)(Cl)Cl (stereo not given) was tested. Which outcome did it give?
A: inactive

Q: With O=C1C2(Cl)C3(Cl)C4(Cl)C(Cl)(Cl)C5(Cl)C3(Cl)C1(Cl)C5(Cl)C24Cl (stereo not given) as the molecule, how does the AC50 read?
A: 8.7 µM (active)

Q: For ClC(Cl)=C(Cl)C(Cl)=C(Cl)Cl, which outcome is on record?
A: inactive

Q: How did the outcome turn out when O=Cc1cccc(Oc2ccccc2)c1 was run?
A: inactive

Q: C(=NC1CCCCC1)=NC1CCCCC1 was tested. Which AC50 did it give?
A: 17.3 µM (active)

Q: How did the outcome turn out when COP(=S)(OC)Oc1ccc(S(=O)(=O)N(C)C)cc1 was run?
A: inactive

Q: CCNc1nc(NC(C)(C)C)nc(SC)n1 was tested. Which outcome did it give?
A: inactive

Q: For Cc1ccccc1N, which outcome is on record?
A: inactive

Q: For Nc1ncc([N+](=O)[O-])s1, which outcome is on record?
A: inactive

Q: Which outcome does the source give for ClC1(Cl)C2(Cl)C3(Cl)C4(Cl)C(Cl)(Cl)C5(Cl)C3(Cl)C1(Cl)C5(Cl)C24Cl (stereo not given) here?
A: inactive

Q: With CC(C)(C)CC(C)(C)c1ccc(O)cc1 as the molecule, how does the AC50 read?
A: 7.96 µM (active)

Q: What does the source list for COC(=O)Cc1ccccc1?
A: outcome: inactive; AC50: 31.3 µM (active)

Q: Which outcome does the source give for CCSC(C)CC1CC(=O)C(C(CC)=NOC/C=C/Cl)=C(O)C1 (stereo not given) here?
A: inactive

Q: COP(=S)(OC)Oc1c(Cl)cc(C)cc1Cl was tested. Which outcome did it give?
A: inactive

Q: How did the AC50 turn out when CC(C)(C)c1cc(O)ccc1O was run?
A: 8.26 µM (active)

Q: O=C(O)C(F)(F)C(F)(F)C(F)(F)C(F)(F)C(F)(F)C(F)(F)C(F)(F)C(F)(F)C(F)(F)C(F)(F)F was tested. Which AC50 did it give?
A: 29.2 µM (active) and 5.41 µM (active) and 5.27 µM (active)

Q: With CC(=O)C(Cl)C(=O)N(C)C (stereo not given) as the molecule, how does the AC50 read?
A: 20 µM (active)

Q: For CC12CC1(C)C(=O)N(c1cc(Cl)cc(Cl)c1)C2=O (stereo not given), which outcome is on record?
A: inactive

Q: CCCCCCCCc1ccc(O)cc1 was tested. Which AC50 did it give?
A: 32.2 µM (active)

Q: Which outcome does the source give for CC(C)(OO)c1ccccc1 here?
A: inactive

Q: How did the outcome turn out when COC[C@H](C)N(C(=O)CCl)c1c(C)csc1C was run?
A: inactive

Q: With C=CC(=O)OCCCCCC(C)C as the molecule, how does the outcome read?
A: inactive

Q: With BrCCBr as the molecule, how does the outcome read?
A: inactive

Q: CC(=O)[O][Hg][c]1ccccc1 was tested. Which AC50 did it give?
A: 1.46 µM (active)

Q: For CC(C)CCCCCCOC(=O)c1ccccc1C(=O)OCCCCCCC(C)C, which outcome is on record?
A: inactive

Q: CCCCCCCCC(=O)NCc1ccc(O)c(OC)c1 was tested. Which outcome did it give?
A: inactive

Q: For O=C(Nc1ccc2[nH]ccc2c1)c1cc2cc(F)ccc2n1Cc1cccc(F)c1, which AC50 is on record?
A: 8.2 µM (active)
